# PubChem BioAssay (Tox21)
# Results filed as inconclusive are left out. Active and inactive are the calls of the source. Unless noted, calls follow the shape of the full dose curve.
# Molecular target: D(2) dopamine receptor (Homo sapiens) (UniProt P14416)
# Assay: Dopamine D2 receptor (DRD2) small molecule agonists, cell-based qHTS assay (AID 1963594); also: nearly all actives have a fitted effect of over 35% in size
# Conditions: HEK293-DRD2 cAMP HTRF, agonist mode, 30 min; series mostly up to 92.4 µM; activation: at the top concentration
# Outline: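 cAMP accumulation in DRD2-HEK293 cells measured by HTRF after 1 h detection; compounds added 10 min before NKH477 (200nM […]) forskolin-analogue stimulation, 30 min at room temperature, with Ro20-1724 present at 0.1 mM final.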
# % is scaled to controls: 0 for no effect and ±100 for the full control effect; potency is read from the fitted curve at half-maximal effect.
# Sequence of D(2) dopamine receptor (Homo sapiens) (P14416 whole entry, looked up): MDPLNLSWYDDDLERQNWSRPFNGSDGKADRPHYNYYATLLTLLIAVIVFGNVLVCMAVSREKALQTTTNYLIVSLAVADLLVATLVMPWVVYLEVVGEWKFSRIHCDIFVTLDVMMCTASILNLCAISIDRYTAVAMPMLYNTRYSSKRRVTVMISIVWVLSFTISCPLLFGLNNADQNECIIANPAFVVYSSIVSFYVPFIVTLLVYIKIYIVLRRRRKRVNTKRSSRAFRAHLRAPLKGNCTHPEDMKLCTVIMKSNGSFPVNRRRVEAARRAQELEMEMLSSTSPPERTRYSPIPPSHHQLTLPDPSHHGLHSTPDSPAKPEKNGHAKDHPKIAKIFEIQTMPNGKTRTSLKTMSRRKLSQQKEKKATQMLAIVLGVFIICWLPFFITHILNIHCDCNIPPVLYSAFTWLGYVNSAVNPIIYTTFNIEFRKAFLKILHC
Compound,activation,Potency
c1cc2c3c(c1)ccc1cccc(c13)C2,-3.13% (inactive),–
CCOC(=O)N1CCC(Nc2ccc(Cl)cc2N)CC1,15.9% [at 42.5 µM] (inactive),–
COc1cc(C(C)C)ccc1C,-1.89% [at 19 µM] (inactive),–
CCCCCCCCCCOCC(O)CN (stereo not drawn),-21.4% [at 42.5 µM] (inactive),–
CC(C)(Oc1ccc(Cl)cc1)C(=O)OCCCOC(=O)C(C)(C)Oc1ccc(Cl)cc1,-16.2% [at 42.5 µM] (inactive),–
CCCCCCCC(=O)Oc1c(Br)cc(C#N)cc1Br,-2.34% (inactive),–
COc1ccc(-c2coc3cc(O)ccc3c2=O)cc1,4.19% (inactive),–
COc1ccc2nc(SCc3ncc(C)c(OC)c3C)[nH]c2c1,-7.2% [at 42.5 µM] (inactive),–
O=S(=O)(O)c1ccc(Cl)cc1,-2.13% (inactive),–
CC(C)OC(=O)C(C)N(C(=O)c1ccccc1)c1ccc(F)c(Cl)c1 (stereo not drawn),-2.65% (inactive),–
CCOC(=O)c1c(N)sc2c1CCN(Cc1ccccc1)C2,-5.46% [at 42.5 µM] (inactive),–
CN(C)CCCCl,-0.0663% (inactive),–
C=C(C)C(=O)OC1CC(C)CC(C)(C)C1 (stereo not drawn),-0.473% (inactive),–
Nc1cc(C(=O)O)ccc1Cl,-4.15% (inactive),–
O=C(NC1CCN(CCc2c[nH]c3ccccc23)CC1)c1ccccc1,-38.5% [at 42.5 µM] (inactive),–
O=C(O)CCCc1c[nH]c2ccccc12,-7.79% (inactive),–

Compound,activation,Potency
CCN(CC)c1cccc(C)c1,0.0404% (inactive),–
CCO[Si](C)(CCCOCC1CO1)OCC (stereo not drawn),3.2% (inactive),–
CCCC(=O)O[C@]1(C(=O)CC)CC[C@H]2[C@@H]3CCC4=CC(=O)CC[C@]4(C)[C@H]3[C@@H](O)C[C@@]21C,-14.3% [at 42.5 µM] (inactive),–
CCC(=O)Oc1ccc2c(c1)CC[C@@H]1[C@@H]2CC[C@@]2(C)[C@H]1C[C@@H](OC(=O)CC)[C@@H]2OC(=O)CC,-9.81% [at 42.5 µM] (inactive),–
C[C@H](O)C(=O)Nc1c(I)c(C(=O)NC(CO)CO)c(I)c(C(=O)NC(CO)CO)c1I,8.56% [at 42.5 µM] (inactive),–
CC1(C)CCC(C)(C)c2cc(NC(=O)c3ccc(C(=O)O)cc3)ccc21,–,1060 nM (active)
O=C=NCc1cccc(CN=C=O)c1,-2% [at 19 µM] (inactive),–
CCCCC(=O)O[C@]1(C(=O)CO)CC[C@H]2[C@@H]3CCC4=CC(=O)CC[C@]4(C)[C@H]3[C@@H](O)C[C@@]21C,-8.23% [at 42.5 µM] (inactive),–
CC[C@H](NC(C)C)[C@H](O)c1ccc(O)c2[nH]c(=O)ccc12,-16.2% [at 42.5 µM] (inactive),–
O=[N+]([O-])c1ccc(CO)cc1,2.91% (inactive),–
CCN(CC)c1ccc(C=O)cc1,-0.892% (inactive),–
O=C(O)c1cc(O)c2c(c1)C(=O)c1cccc(O)c1C2=O,-2.29% (inactive),–
CC(=O)Nc1ccc(N)cc1,-0.782% (inactive),–
Nc1ccccc1O,1.11% (inactive),–
CCCCCCCCCC=O,-2.62% (inactive),–

# Molecular target: D(2) dopamine receptor (Homo sapiens) (UniProt P14416)
# Assay: Dopamine D2 receptor (DRD2) small molecule antagonists, cell-based qHTS assay (AID 1963595; active = well fitted inhibition curve with a large enough effect in the signal ratio in the repeat runs, with a control signal flat; the % refers to the signal ratio)
# Conditions: HEK293-DRD2 cAMP HTRF antagonist mode; series mostly up to 92.4 µM; activity change, negative = inhibition: at the top concentration
# Outline: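 Antagonist mode in DRD2-HEK293 cells: after compound addition with 0.1 mM Ro20-1724, cells received quinpirole (12 nM) and NKH477 (200 nM) for 30 min at room temperature; HTRF cAMP read after 1 h detection.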
Compound,"activity change, negative = inhibition",Potency
c1cc2c3c(c1)ccc1cccc(c13)C2,-4.27% (inactive),–
CCOC(=O)N1CCC(Nc2ccc(Cl)cc2N)CC1,5.44% [at 42.5 µM] (inactive),–
CCCCCC(=O)OCCc1ccccc1,0.248% (inactive),–
COc1cc(C(C)C)ccc1C,15.4% [at 18.9 µM] (inactive),–
CCCCCCCCCCOCC(O)CN (stereo not drawn),-16.5% [at 42.5 µM] (inactive),–
CCCCCCCC(=O)Oc1c(Br)cc(C#N)cc1Br,9.13% (inactive),–
O=C(C(Cl)Cl)N1CCOC12CCCCC2,0.805% (inactive),–
COc1ccc(-c2coc3cc(O)ccc3c2=O)cc1,2.37% (inactive),–
COc1ccc2nc(SCc3ncc(C)c(OC)c3C)[nH]c2c1,14.3% [at 42.5 µM] (inactive),–
O=S(=O)(O)c1ccc(Cl)cc1,5.33% (inactive),–
CC(C)OC(=O)C(C)N(C(=O)c1ccccc1)c1ccc(F)c(Cl)c1 (stereo not drawn),-0.927% (inactive),–
CCOC(=O)c1c(N)sc2c1CCN(Cc1ccccc1)C2,2.14% [at 42.5 µM] (inactive),–
CN(C)CCCCl,-5.75% (inactive),–
CCCCNc1c(C(=O)OCC)c(C)nc2c1cnn2CC,-1.25% [at 42.5 µM] (inactive),–
C=C(C)C(=O)OC1CC(C)CC(C)(C)C1 (stereo not drawn),0.443% (inactive),–
CCN(CC)c1cccc(C)c1,5.95% (inactive),–

Compound,"activity change, negative = inhibition",Potency
CCCC(C)c1ccccc1O (stereo not drawn),6.47% (inactive),–
CCO[Si](C)(CCCOCC1CO1)OCC (stereo not drawn),-0.191% (inactive),–
O=C(O)c1cn(C2CC2)c2cc(Cl)c(F)cc2c1=O,7.19% [at 42.5 µM] (inactive),–
CCCC(=O)O[C@]1(C(=O)CC)CC[C@H]2[C@@H]3CCC4=CC(=O)CC[C@]4(C)[C@H]3[C@@H](O)C[C@@]21C,2.01% [at 42.5 µM] (inactive),–
CCC(=O)Oc1ccc2c(c1)CC[C@@H]1[C@@H]2CC[C@@]2(C)[C@H]1C[C@@H](OC(=O)CC)[C@@H]2OC(=O)CC,4.32% [at 42.5 µM] (inactive),–
C[C@H](O)C(=O)Nc1c(I)c(C(=O)NC(CO)CO)c(I)c(C(=O)NC(CO)CO)c1I,1.19% [at 42.5 µM] (inactive),–
CC1(C)CCC(C)(C)c2cc(NC(=O)c3ccc(C(=O)O)cc3)ccc21,-5.32% [at 42.5 µM] (inactive),–
O=C=NCc1cccc(CN=C=O)c1,2.32% [at 18.9 µM] (inactive),–
CCCCC(=O)O[C@]1(C(=O)CO)CC[C@H]2[C@@H]3CCC4=CC(=O)CC[C@]4(C)[C@H]3[C@@H](O)C[C@@]21C,12.7% [at 42.5 µM] (inactive),–
CC[C@H](NC(C)C)[C@H](O)c1ccc(O)c2[nH]c(=O)ccc12,–,94.4 nM (active)
O=c1[nH]c(=O)n([C@H]2O[C@H](CO)[C@@H](O)[C@@H]2O)cc1/C=C\Br,-7.24% [at 42.5 µM] (inactive),–
O=C(O)c1cc(O)c2c(c1)C(=O)c1cccc(O)c1C2=O,-1.92% (inactive),–
CC(=O)Nc1ccc(N)cc1,-1.23% (inactive),–
CCCCCCCCCC=O,8.7% (inactive),–
CN1CCN(c2c(F)cc3c(=O)c(C(=O)O)cn4c3c2OCN4C)CC1,2.83% [at 18.9 µM] (inactive),–
COc1ccc2sc(C(=O)Nc3nnn[nH]3)c(OC(C)C)c2c1,3.83% (inactive),–
